This is part of a sample that, as a whole, favours compounds with a hit. Of some 83,000 tested, about 20% had one in any assay.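 Single-dose data. Exposure time 48 hours. Values below 10 considered active.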 Activity calls are given as the source filed them.
Each molecule was assayed on SK-OV-3 ovarian (assay: NCI-60 one-dose screen, 48 h (100 = growth as untreated, 0 = no growth, -100 = all killed)). Settings: 10 µM unless noted.
Protocol: Growth inhibition of the SK-OV-3 human tumor cell line is measured as a screen for anti-cancer activity. Cells are grown in 96 well plates and exposed to the test compound for 48 hours. Compounds are tested at a single concentration, which is 10^-5 M for most compounds. The reported endpoint is percent growth (GI% or GIPRCNT), where numbers from 0 - 100% represent growth inhibition, and numbers from -100% - 0 represent cell death. For example, a value of 40 represents 60% growth inhibition. A value of 0 means no net growth occurred over the course of the experiment. A value of -40 indicates 40% of cells at the beginning of the experiment died by the end of the experiment. A value of -100 means all cells are dead at the end of the experiment.
NCI-60 Human Tumor Cell Lines Screen was performed using the standard one-dose NCI protocol, which is described in more detail at https://dtp.cancer.gov/discovery_development/nci-60/default.htm.
Compounds with GIPRCNT values below 10 were considered active. Activity score was based on GIPRCNT using the following formula: […]
Score is 0 for GIPRCNT values of 100 or above, 50 for GIPRCNT values of 0, and 100 for GIPRCNT values of -100.
With c1ccc(N2c3nc4ccccc4cc3Sc3cc4ccccc4nc32)nc1 the growth was 104% (inactive). In the case of COc1cc(C2CC(c3ccc(C)cc3)=NN2C=O)ccc1OCCN(C)C (stereo not given), the growth is reported as 96.2% (inactive). In the case of CN1CCN(CCCCCN=c2cc3c(=O)n(CCCCCN4CCN(C)CC4)c(=O)c4c(NCCCCCN5CCN(C)CC5)cc5c(O)n(CCCCCN6CCN(C)CC6)c(=O)c2c5c4-3)CC1, the growth is reported as -29.6% (active). In the case of COC(=O)C1CCN(S(=O)(=O)c2ccc(-c3ccccc3)cc2)CC1, the growth is reported as 98.4% (inactive). For Cc1n(Cc2ccc3ccccc3c2)c2ccccc2[n+]1Cc1ccc2ccccc2c1, the growth was -18.4% (active). In the case of Clc1ccc2nc(CI)c(CI)nc2c1, the growth is reported as 98.8% (inactive). In the case of CCOC(=O)c1cc2oc(/C=C/c3cc(=O)c4cc(Cl)ccc4o3)cc2[nH]1, the growth is reported as 98.5% (inactive). With CN1CCC[C@@H]1CCO[C@](C)(c1ccccc1)c1ccc(Cl)cc1 the growth was 73.9% (inactive). In the case of COc1cnc2c(c1)C(=O)c1c-2n(CCCNC(C)C)c(=O)c2cc(F)ccc12, the growth is reported as -33.3% (active). Cc1ccc(C(=O)Cc2ccccc2)c(O)c1 was tested, and the growth was 127% (inactive). CN(C)c1ccc(-c2nc3ncc(Br)cc3o2)cc1 was tested, and the growth was 94.8% (inactive). In the case of COc1ccc2nc(NC(=O)CN3CCn4c(nnc4C(F)(F)F)C3)sc2c1, the growth is reported as 105% (inactive). Cc1cc(Br)c(C)cc1Br was tested, and the growth was 92.7% (inactive). COc1ccc(NC(=O)[C@@H]2C[C@H]2c2ccccc2)c(C(N)=O)c1 was tested, and the growth was 102% (inactive). In the case of Nc1nc(Nc2ccccc2SSc2ccccc2Nc2nc(N)nc(-c3ccc(I)cc3)n2)nc(-c2ccc(I)cc2)n1, the growth is reported as 116% (inactive). With N#Cc1c(-c2ccccc2)cc(-c2ccccc2)n(CCCC(=O)O)c1=O the growth was 105% (inactive). COc1ccc(-c2nnc3c4[nH]cnc4ncn23)c(OC)c1 was tested, and the growth was 11.4% (inactive). With COc1ccc2cc(C3=CC(=O)CCC3)ccc2c1 the growth was 120% (inactive). With CCN(CC)CCCCCCCNc1c2ccc(Cl)cc2nc2ccc(OC)cc12 the growth was -30.7% (active). With C/C=C(/C(=C/C)c1ccc(O)cc1)c1ccc(O)cc1 the growth was 10.7% (inactive). In the case of O=C(/C=C/c1ccc(C(F)(F)F)cc1)c1ccc(Nc2nc(NCCO)nc(NCCO)n2)cc1, the growth is reported as 70.7% (inactive). With CC(C)Cn1cnc2c(NCn3nc(-c4cc(Cl)cc(Cl)c4Cl)n(/N=C/c4ccc(Cl)cc4)c3=S)nc3ccccc3c21 the growth was 110% (inactive). For CC1CN(/N=C/c2ccc([N+](=O)[O-])o2)C(=N)O1 (stereo not given), the growth was 118% (inactive). With O=C1CSC(c2ccccc2Cl)N1c1nnc(Cn2nnc3ccccc32)o1 (stereo not given) the growth was 94.6% (inactive). In the case of COc1ccc(Oc2ccccc2NC(=O)CNC(=O)c2cccc3ccccc23)cc1, the growth is reported as 20.4% [5 µM] (inactive). In the case of FC(F)(F)c1ccc(-c2cnc(-c3nn[nH]n3)nc2NC2CCCCCC2)cc1, the growth is reported as 86.1% [50 µM] (inactive). For CC[C@@H](c1ccc(O)c(O)c1)[C@@H](CC)c1ccc(O)c(O)c1, the growth was 122% (inactive). With CCN(CC)c1ccc(N=C2C=CC(=O)C=C2NC(C)=O)cc1 the growth was 86.9% (inactive). In the case of Cc1sc2nc3c4ccccc4c(NCCCN(C)C)nn3c(=O)c2c1C, the growth is reported as 65.7% (inactive). With Cc1cc2ccccn2c1C(=O)c1ccc(C(=O)c2ccccc2)cc1 the growth was 111% (inactive). For Nc1ncnc2c1CN(Cc1ccccc1)CC2, the growth was 103% (inactive). For C=C(CN1CCc2c([nH]c3ccccc23)C1)c1ccc(C(=O)Nc2ccon2)cc1, the growth was 61.8% (inactive). For O=C(N/N=C/c1cccc([N+](=O)[O-])c1)c1ccc(Br)o1, the growth was 97.7% (inactive). For COc1ccc(CCN2C(=O)CCC3=C2CCCC3=O)cc1OC, the growth was 100% (inactive). CSc1nc2nc3c(nc2c(=O)n1C)C(=O)c1ccccc1C3=O was tested, and the growth was -22.2% (active). With CCNCCCn1c2c(c3ccc(F)cc3c1=O)C(=O)c1cc(OC)cnc1-2 the growth was -30.4% (active). For CC(=O)OC1Oc2cc(C)c(C)cc2-c2oc(=O)c(-c3ccccc3)cc21 (stereo not given), the growth was 11.6% (inactive). In the case of O=C1Nc2ccc(Cl)cc2[C@@](C#CC2CC2)(C(F)(F)F)O1, the growth is reported as 110% (inactive). Cn1c(=O)c2[nH]c(=S)n(Cc3ccccc3)c2n(C)c1=O was tested, and the growth was 107% (inactive). In the case of Nc1ccc2c(c1Br)Cc1ccccc1-2, the growth is reported as 95.4% (inactive).
